Bioassay records from PubChem.
ssDAF12 agonist: activators of S. stercoralis DAF-12 nuclear receptor. HEK293 ssDAF-12/GRIP1 lit1-tk-luc reporter, luminescence; % of 3 µM dafachronic acid response. activation, % at 6.8 µM. actives 1% (n = 370,000). AID 652126;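 active means activation above the mean over all tested compounds plus 3 SD, cut at about 0.9% in these data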
hcDAF12 agonist: activators of H. contortus DAF-12 nuclear receptor | HEK293 hcDAF-12 lit1-tk-luc reporter, luminescence; 0% DMSO, 100% Δ7-dafachronic acid | activation, % at 6.8 µM | actives 1.4% (n = 370,000) | AID 652067;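 active means activation above the mean of all tested compounds plus 3 SD, cut at about 5.5% in these data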
DAX1 inh-1: inhibitors of DAX1 repression of SF-1 activated StAR promoter | HEK293T StAR-luciferase reporter, SF-1/DAX-1 repression relief | inhibition, % at 6.8 µM | actives 1.1% (n = 370,000) | AID 652010;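 active means inhibition above the mean over all tested compounds plus 3 SD, cut at about 3.6% in these data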;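 further: higher inhibition means more luminescence from relief of DAX-1 repression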
DAX1 inh-2: NR0B1 (DAX1) inhibition | P51843 | HEK293 Gal4-DAX1 luciferase reporter, luminescence | inhibition, % at 6.75 µM | actives 0.99% (n = 340,000) | AID 504766;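 active means inhibition above the mean over all tested compounds plus 3 SD, cut at about 4.2% in these data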;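 further: inhibition shows as a rise in luminescence from relieved DAX1 repression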
hgDAF-12 ag: hgDAF-12 agonism, primary luciferase screen; activation, % at 6.8 µM; HEK293 GAL4-hgDAF12 UAS-luciferase reporter, agonist luminescence; normalized to butyrate control; actives 1.8% (n = 370,000);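 active means activation above a cutoff set at the mean of all screened compounds plus 3 SD, cut at about 10% in these data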
FXN GAA850 act: increases GAA850 frataxin promoter reporter activity; activation, % at 6 µM; AID 540364; actives 0.56% (n = 360,000); HEK293 lucGAA850 FXN promoter luciferase reporter, 24 h; percent of 10 µM SAHA response;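 active means activation above the average of all compounds screened plus 3 SD, cutoff fixed separately per campaign, cut at about 7.5% in these data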
LXRb hcDAF ctr: activates human LXR-beta, counter-screen for hcDAF-12 agonists; HEK293 Gal4-LXR tk-luc reporter, luminescence, 24 h; normalized: DMSO 0%, positive control 100%; shares compounds with hcDAF12 agonist; activation, % at 6.8 µM; 3,400 tested, under 10 active;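 active means mean percent activation of the reporter above a cutoff set as the average over tested compounds plus their standard deviation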
Target sequence (P55055 whole entry, looked up, the tested form may be a part): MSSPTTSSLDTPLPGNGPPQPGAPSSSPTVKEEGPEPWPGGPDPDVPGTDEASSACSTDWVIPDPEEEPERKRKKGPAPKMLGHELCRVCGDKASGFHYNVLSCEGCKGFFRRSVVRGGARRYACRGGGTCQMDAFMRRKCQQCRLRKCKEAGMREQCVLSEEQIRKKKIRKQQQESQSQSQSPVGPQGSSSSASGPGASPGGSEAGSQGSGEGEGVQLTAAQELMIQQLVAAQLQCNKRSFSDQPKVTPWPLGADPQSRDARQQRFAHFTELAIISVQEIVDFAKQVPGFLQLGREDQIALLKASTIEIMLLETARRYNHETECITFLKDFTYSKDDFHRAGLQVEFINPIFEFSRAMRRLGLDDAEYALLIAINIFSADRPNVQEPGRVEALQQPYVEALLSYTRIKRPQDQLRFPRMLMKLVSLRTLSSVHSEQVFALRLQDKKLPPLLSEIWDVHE
hcDAF12 ag: hcDAF-12 agonism, confirmation assay; actives 61% (n = 3,400); shares compounds with hcDAF12 agonist; activation, % at 6.8 µM; HEK293 hcDAF-12 lit1-tk-luc reporter, luminescence; % of Δ7-dafachronic acid response;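 active means mean activation across triplicate tests above the threshold derived from the earlier primary screen, cut at about 5.5% in these data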
A number is an active result; i = inactive; nt = no result given. Shown are actives, neighbours in structure and some others; about 4.5% of the full set was active somewhere.

SMILES | ssDAF12 agonist | hcDAF12 agonist | DAX1 inh-1 | DAX1 inh-2 | hgDAF-12 ag | FXN GAA850 act | LXRb hcDAF ctr | hcDAF12 ag
C/C(=N/O)c1ccccn1 | i | i | i | i | i | i | nt | nt
O=C(O)c1cc(N/N=C/c2c[nH]c3ccccc23)ccc1Cl | 3.2 | 8.6 | i | i | i | i | i | 10
CCCCNc1nnc(SCC(=O)c2c[nH]c3ccccc23)s1 | i | 11.6 | i | i | i | i | i | i
O=C(N/N=C/c1ccc(F)cc1)c1ccc(Br)cc1 | i | i | i | i | i | i | nt | nt
CCn1c(-c2sc(-c3ccccc3)nc2C)n[nH]c1=S | i | i | i | i | i | i | nt | nt
O=S1(=O)c2ccc(N3CCSCC3)cc2Oc2ccccc2CN1Cc1cn(Cc2ccc(Cl)cc2)nn1 | i | i | i | nt | i | nt | nt | nt
COc1ccc(Cl)cc1C1=NOC2(CCC2)C(=O)N1Cc1ccc(NC(C)=O)cc1 | i | 9.4 | i | nt | i | i | i | i
COc1ccc(C(=O)OCC(=O)Nc2ccc3c(c2)OCCO3)c(OC)c1 | i | i | i | i | i | i | nt | nt
Cc1ccc2nc(-c3ccccn3)[nH]c2c1 | i | 8.7 | i | i | i | i | i | i
CC(Sc1nnc(NC2CC2)s1)C(=O)Nc1ccc(S(N)(=O)=O)cc1 (configuration not stated) | i | i | i | i | i | i | nt | nt
O=c1nc2s/c(=C\c3ccc(-c4ccccc4[N+](=O)[O-])o3)c(=O)n2nc1-c1ccccc1 | i | 6.9 | i | i | i | i | i | i
Cc1ccccc1Nc1n[nH]c(C)c1[N+](=O)[O-] | i | 9.0 | i | i | i | i | i | i
COc1ccc(C(=O)/C=C(\C)Nc2ccc3c(c2)OCO3)cc1 | i | 7.2 | i | i | i | i | i | i
O=C(O)c1cccc(N/N=C/c2cccc3ccccc23)c1 | i | 7.5 | i | i | 13 | i | i | 11
CCOC(=O)C(=O)N=Nc1c(O)n(C)c2ccccc12 | i | i | i | i | i | i | nt | nt
Cn1ccc(C(=O)N/N=C/c2c[nH]c3ccccc23)n1 | 0.9 | 12 | i | i | i | i | i | i
COc1ccccc1-c1nnc(SCC(=O)N2CCC(C)CC2)o1 | i | i | i | i | i | i | nt | nt
COC(=O)C1CCCN(C(=O)C2CCN(S(=O)(=O)c3cccs3)CC2)C1 (configuration not stated) | i | i | i | nt | i | nt | nt | nt
Cc1ccc(/C=C/C(=O)Nc2ncc(C)s2)o1 | i | 7.2 | i | i | i | i | i | i
CCc1ccc(-c2nc(-c3ccncc3)no2)cc1 | i | 8.2 | i | i | 10.9 | i | i | 8.3
CC(=O)Nc1cccc(NC(=S)Nc2cccc3ccccc23)c1 | 0.9 | 7.6 | i | i | i | i | i | i
CCC1(C)N=C(c2ccc3c(c2)OCO3)CC(c2ccccc2O)N1 (configuration not stated) | i | 7.9 | i | i | i | i | i | i
c1ccc(-c2ccc(-c3ccccn3)s2)nc1 | 3.8 | 15 | i | 4.7 | 13 | i | i | 13
COc1ccccc1OCCOc1ccc(/C=C2/C(=N)N3OC(C)=CC3=NC2=O)cc1OC | i | 7.3 | i | i | i | i | i | i
COc1ccc(C(=O)Nc2sc(C)c(C)c2CN2CC(C)OC(C)C2)cc1 (configuration not stated) | i | 8.9 | 3.9 | i | 10.7 | i | i | i
SMILES | ssDAF12 agonist | hcDAF12 agonist | DAX1 inh-1 | DAX1 inh-2 | hgDAF-12 ag | FXN GAA850 act | LXRb hcDAF ctr | hcDAF12 ag
COC(=O)C1=C(C)N(Cc2ccccc2C(F)(F)F)C(=NCc2ccc(C(F)(F)F)cc2)NC1c1ccccc1 (configuration not stated) | i | i | i | nt | i | nt | nt | nt
COc1ccc(OC)c(NC(=O)COC(=O)/C=C/c2ccccc2Cl)c1 | i | 7.1 | i | i | i | i | i | i
Cc1ccc(-c2nc3c4ccccc4ccn3c2CN2CCCCC2)cc1 | i | 6.7 | i | i | i | i | i | i
COC(=O)[C@]12C[C@H](CC(=O)N3CCCC3)C(=O)N(CCc3ccc(OC)c(OC)c3)C1=C[C@H](COCc1ccccc1)O[C@@H]2C | i | i | i | nt | i | nt | nt | nt
O=C(NCCc1ccccc1Cl)[C@@H]1CCCN1C(=O)[C@H](Cc1cccnc1)NC(=O)N1CCOCC1 | i | i | i | nt | i | nt | nt | nt
COc1ccc2c(CC(=O)Nc3nc(C)cs3)coc2c1 | i | i | i | i | i | i | nt | nt
O=C(Nc1cc(-c2nc3ccccc3s2)ccc1Cl)c1ccc2c(c1)OCO2 | 1.6 | 9.9 | i | i | 11.0 | i | i | 6.3
CC(=O)c1c(-c2ccc(C)cc2)nc2c3ccccc3ccn12 | i | i | i | i | i | i | nt | nt
c1ccc2nc(-c3nc4ccccc4o3)ccc2c1 | i | 13 | i | i | i | i | i | 23
Cc1cccc(NC(=O)Nc2ccc(Br)cc2)n1 | 1.3 | 7.6 | i | i | i | i | i | 6.2
CCOc1ccccc1CN1CCN(Cc2cc3ccccc3[nH]2)CC1CCO (configuration not stated) | i | 7.0 | i | i | i | i | i | i
CN(C)c1ccc(P(=O)(Nc2ccc([N+](=O)[O-])cc2)N2CCOCC2)c(NC(=O)c2cccs2)c1 (configuration not stated) | i | 8.0 | i | i | i | i | i | i
C[C@@H](C(O)c1ccccc1)N(C)C(=O)CCc1ccccc1 (some centres not stated) | i | i | i | i | i | i | nt | nt
Cc1ccc(-c2nnc(-n3ncc(C#N)c3N)c3ccccc23)cc1C | i | i | i | i | i | i | nt | nt
CC(=O)CC[C@@H]1CC[C@]2(CCCN(S(=O)(=O)c3ccccc3)C2)O1 | i | i | i | nt | i | nt | nt | nt
O=C(c1ccc2c(c1)OCO2)N1CCC(Oc2cccnc2)CC1 | i | i | i | nt | i | nt | nt | nt
Cc1ccc(C(=O)NC(=S)Nc2c(C)ccc3nsnc23)cc1 | 1.6 | 7.6 | i | i | i | i | i | i
Oc1[nH]c2ccccc2c1C=Nc1ccc2c(c1)OCCO2 | i | 8.4 | i | i | 12.6 | i | i | 6.9
Cc1ccc(NC(=O)Cc2cccc(OC(F)F)c2)c(S(=O)(=O)N2CCOCC2)c1 | i | i | i | nt | i | nt | nt | nt
COc1ccccc1-c1nc(-c2ccccn2)no1 | i | 8.6 | i | i | i | i | i | 10.3
O=S(=O)(N[C@@H]1CCCC[C@@H]1N1CCOCC1)c1ccc(Cl)cc1 | i | i | nt | nt | i | nt | nt | nt
Oc1ccccc1-c1n[nH]c(-c2ccccc2O)n1 | 1.4 | 7.1 | i | i | 12.6 | i | i | 9.6
COc1ccc2c(/C=N/Nc3ccc(C(=O)O)cc3)c[nH]c2c1 | 0.9 | 10 | i | i | i | i | i | 10
COc1ccc(NC(=O)CSc2nnc(-c3cccs3)o2)cc1Cl | i | i | i | nt | i | nt | nt | nt
